This is one part of the list. Records with an inconclusive call do not appear. The source made the active and inactive calls. Calls follow the shape of the dose curve; as a rule, active = well fitted inhibition curve with a large enough effect; inconclusive = small, poorly fitted or top-dose-only effect; inactive = no such curve, though single readings can be large or run the other way.
Molecular target: 4'-phosphopantetheinyl transferase Sfp (Bacillus subtilis (strain 168)) (UniProt P39135)
Experiment: qHTS Assay for Inhibitors of Bacillus subtilis Sfp phosphopantetheinyl transferase (PPTase): SAR Round 2
Conditions: purified Sfp enzyme, PPTase activity
Excerpt: The covalent attachment of a phosphopantetheinyl (4'-PP) arm to a variety of synthases and other proteins is a key posttranslational protein modification. The 4'-PP is installed on the proteins post-translationally from coenzyme A (CoA) on a conserved serine residue by action of phosphopantetheinyl transferase (PPTase) enzymes. Phosphopantetheinylation is essential for synthase activity, and removal of the PPTase gene precludes natural product synthesis in microorganisms, or in the case of fatty acid biosynthesis, renders the organism unviable. PPTase enzymes belong to a distinct structural superfamily. Within bacteria, these enzymes are grouped into two classes based upon primary structure, the AcpS-Type and Sfp-Type PPTases.
Sfp-type PPTases, corresponding to an activator of surfactin production in Bacillus subtilis, are responsible for modifying type I polyketide and nonribosomal peptide synthases of prokaryotes. Sfp-type PPTases are responsible for the activation of a variety of pathogen-associated virulence factors. Among these compounds are toxins such as mycolactone from Mycobacterium ulcerans, siderophores such as vibriobactin from Vibrio cholerae or mycobactin from Mycobacterium tuberculosis, as well as the mycolic acids which form the waxy cell wall of Mycobacteria. The biosyntheses of these natural products are considered attractive targets for drug design.
In search of small molecule Sfp-PPTase inhibitors, a fluorescence quenching assay was developed for detection of Bacillus subtilis Sfp-PPTase enzymatic activity in a miniaturized high-throughput format. The consensus ybbr acceptor peptide […] was N-terminally labeled with Black Hole Quencher-2 (BHQ-2) and used in combination with rhodamine-labeled coenzyme A as a co-substrate.
Inhibition of Sfp-PPTase was detected by recording the fluorescence intensity change over a 30-minute reaction period at a 525 nm excitation and 598 nm emission. Reagents were supplied by Michael Burkart and Timothy Foley, University of California at San Diego.
NIH Chemical Genomics Center [NCGC]
NIH Molecular Libraries Probe Centers Network [MLPCN]
Assay Submitter (PI): Michale Burkart, University of California, San Diego
Assay Buffer: 50 mM Hepes-Na pH 7.6, 10 mM MgCl2, 0.01% Nonidet P-40, and 0.01% BSA.
3 uL of Sfp-PPTase enzyme (final concentration 15 nM) and 1 uL of substrate mixture (final concentration for rhodamine-CoA and BHQ-2-YbbR 5 uM and 12.5 uM, respectively) dispensed in columns 1, 2, 5 - 48. Columns 1 and 2 used to generate neutral control (uninhibited reaction)
Three uL of reagents, consisting of buffer (in columns 3 and 4 as negative control) and Sfp-PPTase (in columns 1, 2, 5 - 48) were dispensed into 1,536-well Greiner black solid bottom plate. Compounds (23 nL) were transferred via Kalypsys pintool equipped with 1,536-pin array. The plate was incubated for 15 min at room temperature, followed by the addition of 1 uL substrate to start the reaction. The plate was then centrifuged at 1000 rpm for 15 seconds, and the fluorescence intensity recorded on a ViewLux High-throughput CCD imager (Perkin-Elmer) using standard BODIPY optics (525 nm excitation and 598 nm emission). The plate was then incubated for 30 minutes, and a second read on the ViewLux was performed. The fluorescence intensity difference over the 30-minute period was used to calculate the respective reaction rate for each well.

Potency, active:
Cc1cc(C)nc(NC(=S)N2CCN(c3ccc4nonc4c3)CC2)c1 6460 nM
COc1ccnc(NC(=S)N2CCN(c3ncc(C(F)(F)F)cc3Cl)CC2)c1 290 nM
Cc1cc(C)nc(NC(=S)N2CCN(c3ccc(Cl)cc3C(F)(F)F)CC2)c1 580 nM
COc1cccc(NC(=S)N2CCN(c3ccccc3C(F)(F)F)CC2)n1 3240 nM
Cc1ccc(N2CCN(C(=S)Nc3cc(C)ccn3)CC2)cc1 5130 nM
Cc1cc(C)nc(NC(=S)N2CCN(c3ccc(Cl)cc3F)CC2)c1 910 nM
Cc1cc(C)nc(NC(=S)N2CCN(c3cccc(C(F)(F)F)c3)CC2)c1 510 nM
Cc1cc(C)nc(NC(=S)N2CCN(c3cccc(C#N)c3)CC2)c1 1620 nM

— PubChem BioAssay AID602370 (National Center for Advancing Translational Sciences (NCATS), 2012)
